# Measured values reported in PubChem BioAssay AID686978 (National Center for Advancing Translational Sciences (NCATS), 2013).
# Values joined by “and” are separate entries in the source; they are usually repeats but may differ in a detail not shown here. Equal values may be shown once. Out of some 420,000 compounds screened, about 64,000 (15%) were called active. Roughly 27% stayed inconclusive and do not appear here. Calls come from the whole dose curve; as a rule, active = well fitted inhibition curve with a large enough effect; inconclusive = small, poorly fitted or top-dose-only effect; inactive = flat fitted curve, though single readings scatter. These entries were drawn from the full list. Where a call stands in place of a potency, no number is given.
# Assay: qHTS for Inhibitors of human tyrosyl-DNA phosphodiesterase 1 (TDP1): qHTS in cells in absence of CPT; note: nearly all actives have a fitted effect of over 55% in size
# Conditions: DT40 Tdp1-/- hTDP1 cells, no CPT, ATP luminescence, 48 h; activity change, negative = growth inhibition: at 46.2 µM (top of the series)
# Procedure, shortened: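 Growth kinetics read by CellTiter-Glo luminescence after ≥48 hr at 37 °C. Cells: DT40 Tdp1-/- stably carrying human TDP1, 400 per well, compound exposure in the absence of CPT (DMSO vehicle).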
# Potency is the fitted concentration of half-maximal effect.
row,Compound,Potency
1,CC(=O)N1CCc2c(sc(NC(=O)CCS(=O)(=O)c3ccccc3)c2C#N)C1,14.6 µM (active)
2,O=C(Cc1ccc(NC(=O)C2CCCN(C(=O)CCc3ccccc3)C2)cc1)Nc1ccc(C(=O)N2CCOCC2)cc1 (stereo unspecified),18.4 µM (active)
3,CN(CC(=O)Nc1ccccc1[N+](=O)[O-])Cc1ccc(Br)cc1,inactive
4,O=C(CCN1C(=O)C2CCCCC2C1=O)Nc1ccc(OC(F)F)cc1 (stereo unspecified),inactive
5,COCCNS(=O)(=O)c1cc(Br)ccc1OC,inactive
6,CCN1C(=NCCc2cccnc2)N[C@@H](c2ccccc2)[C@H](C(=O)OC)[C@H]1C,inactive
7,O=c1cc(-c2ccccc2)n2c(SCc3ccccc3)nnc2[nH]1,inactive
8,Cc1cccnc1NC(=O)Cn1c(=O)oc2ccccc21,inactive
9,C=CCSc1nnc(Cn2c(=O)sc3ccccc32)n1C,inactive
10,COc1cccc(-c2nc(S(=O)(=O)c3ccc(C)cc3)c(NCc3ccccc3)o2)c1,18.4 µM (active)
11,Cc1ccc(NC(=O)C2CC(c3ccc(F)cc3)=NO2)cc1 (stereo unspecified),inactive
12,CC1=NC2(CCCc3c2no[n+]3[O-])N(O)C1(C)C (stereo unspecified),inactive
13,CN1c2ccc(Cl)cc2-c2nc(SCC(=O)Nc3cc(F)ccc3F)ncc2S1(=O)=O,23.1 µM (active)
14,CCCN(Cc1cc2cccc(C)c2[nH]c1=O)S(C)(=O)=O,inactive
15,O=C(N/N=C/c1c[nH]c2ccccc12)c1cc2ccccc2o1,14.6 µM (active)
16,O=C(c1cccc(N2CCCC2=O)c1)N1CCOCC1,inactive
17,Clc1ccc(-n2nnnc2CN2CCCCC2)cc1Cl,inactive
18,Fc1ccc2cnc(-c3ccccc3)cc2c1,inactive
19,COc1ccc(S(=O)(=O)NC(C)C(=O)N2CCCCCC2)cc1 (stereo unspecified),inactive
20,Cc1ccc(C(=O)O)c(NC=O)c1OCc1ccccc1,inactive
21,Cc1cc(C(=O)N/N=C/c2ccc(O)c([N+](=O)[O-])c2)c(C)n1-c1ccc(F)cc1,inactive
22,COc1ccc(C2=NOC(C(=O)NCc3ccco3)C2)cc1OC (stereo unspecified),2.59 µM (active)

row,Compound,Potency
1,O=C(O)Cc1ccc(NCc2ccccc2Cl)cc1,inactive
2,Cc1cc(C(F)(F)F)n2ncc(-c3ccccc3)c2n1,inactive
3,CCOC(=O)Cc1csc(SCc2cc(=O)oc3cc(O)ccc23)n1,13 µM (active)
4,CC1=C/C(=N\OS(=O)(=O)c2ccccc2)C=CC1=O,1 µM (active)
5,O=C(NCCc1ccc(Cl)cc1)C1CCCN1C(=O)NCc1ccccc1 (stereo unspecified),inactive
6,O=C(Nc1cccc2ccccc12)NC1CC1,inactive
7,COc1ccc(-n2c(SCC(=O)OC(C)C)nnc2-c2ccccn2)cc1,inactive
8,CC1CCCC(NC(=O)CN2CCN(Cc3ccc(Cl)cc3)C2=O)C1C (stereo unspecified),23.1 µM (active)
9,COc1ccc(-n2nnnc2SCC(=O)Nc2ccccc2)cc1,inactive
10,COC(=O)c1ccc2c(c1)S(=O)(=O)NC(=NCCCN1CCOCC1)S2,inactive
11,CCCC1NC(=S)NC(C)=C1C(C)=O (stereo unspecified),inactive
12,O=c1c2cc(-c3ccccc3)sc2nc2n1N=C(c1cccs1)CS2,23.1 µM (active)
13,COc1cc(C2/C(=C(\O)c3ccc4c(c3)CC(C)O4)C(=O)C(=O)N2Cc2ccco2)ccc1O (stereo unspecified),inactive
14,O=C(CSc1ccc(-c2cccs2)nn1)Nc1ccccc1F,inactive
15,Cc1ccc(N2CC(C(=O)N3CCC4(CC3)CC(=O)c3ccccc3O4)CC2=O)cc1C (stereo unspecified),14.6 µM (active)
16,CCn1cc(C(=O)N2CCN(c3cc(C)ccc3C)CC2)c(=O)c2cc(S(=O)(=O)N(C)C3CCCCC3)ccc21,18.4 µM (active)
17,CC(C)c1c(O)nc(SCCOc2ccc(Cl)cc2)[nH]c1=O,inactive
18,CCC(=O)Nc1cccc(NC(=O)CSc2nnc(-c3ccc(NS(C)(=O)=O)cc3)n2C)c1,inactive
19,CC(Cc1ccccc1)C(=O)N(C)Cc1ccccc1 (stereo unspecified),inactive
20,CCOC(=O)N1CCN(c2cc(C)c([N+](=O)[O-])cc2F)CC1,16.4 µM (active)
21,CC(C)NC(=O)N1CCN(c2ccncc2S(=O)(=O)N2CCCCC2)CC1,inactive
22,Cc1ccc(C(=O)Nc2cccc3ncccc23)cc1[N+](=O)[O-],inactive

row,Compound,Potency
1,C=CCNc1nnc(SCC(=O)N2CCCCC2)c2ccccc12,inactive
2,C/C(=N/NC(=O)CSc1ccccn1)c1ccc([N+](=O)[O-])cc1,inactive
3,Cc1ccc(C(C)C)cc1OCCN1CCCC1,inactive
4,COc1cc(C2C(C#N)=C(C)NC3=C2C(=O)CC(C)(C)C3)ccc1O (stereo unspecified),inactive
5,COc1cccc(Nc2ncccc2C(=O)O)c1,inactive
6,CC1(OC(=O)C2CCCC2)C(=O)C=C2C=C(c3ccc(C#N)cc3)OC=C2C1=O (stereo unspecified),inactive
7,CCOC(=O)Cc1csc(NC(=O)CSc2ccc(Br)cc2)n1,16.4 µM (active)
8,O=C(C1CCN(CC2CCCCC2)CC1)N1CCCC1,inactive
9,O=C(NC(c1ccc(Cl)cc1)c1cnccn1)C1CCN(Cc2ccc(Cl)cc2)CC1 (stereo unspecified),20.6 µM (active)
10,CCc1cc2c(cc3c(=O)n(CC(=O)NCCc4ccc(OC)c(OC)c4)ncn32)s1,inactive
11,C=CCNc1cnn(-c2ccc(C)cc2)c(=O)c1Cl,inactive
12,CCOC(=O)c1c(-c2ccccc2)oc2ccc(OCC(=O)NN)cc12,inactive
13,O=C(Oc1ccc([N+](=O)[O-])cc1)c1ccc2ccccc2n1,inactive
14,COc1cc(OC)c(C(=O)OCC(=O)N2CC(=O)Nc3ccccc32)cc1OC,inactive
15,O=C(NNC(=O)C1CCCC1)c1ccc(F)cc1,inactive
16,COc1ccccc1NC(=O)C1=C(C)Nc2nnnn2C1c1cccc(Br)c1 (stereo unspecified),inactive
17,Cc1ccc2nc(-c3cccnc3)c(NC3CCCC3)n2c1,20.6 µM (active)
18,COc1ccc(C(=O)NC(C)Cn2nc(C)cc2C)cc1OC1CCN(C(C)=O)CC1 (stereo unspecified),inactive
19,CC(C)C(=O)NC(=S)Nc1ccccc1F,inactive
20,CN(C)c1cccc2ccccc12,inactive
21,O=C(NCc1cccnc1)c1cn(-c2ccccc2)nc1-c1cccs1,inactive
22,CC(C)CC(=O)c1c[nH]c(C(=O)NCc2ccccc2)c1,inactive

row,Compound,Potency
1,O=C1N=C2SCCN2/C1=C\c1c(Cl)cccc1Cl,inactive
2,Cc1ccc2c(c1)N(C(=O)CCC(=O)NCc1cccnc1)CCO2,inactive
3,C=CCC1(C#N)C(=S)NC(C)=C(C(=O)OCC)C1c1ccccc1 (stereo unspecified),29.1 µM (active)
4,Cc1cnc(-n2ncc(C(=O)N3CCN(C(C)C)CC3)c2-c2ccco2)nc1-c1ccc(F)cc1,inactive
5,Cc1nn2c(=O)cc(COC(=O)c3ccccc3NC(=O)COc3ccccc3C)nc2s1,inactive
6,CNC(=O)CN1C(=O)c2cccnc2Sc2ccccc21,inactive
7,N#CCCn1c(=O)c(-c2cc(F)cc(F)c2)nc2cnc(Oc3ccccc3)nc21,inactive
8,CCCCC(=O)Nc1ccccc1N1CCN(c2ccc(F)cc2)CC1,16.4 µM (active)
9,c1ccc(CNc2ncncc2-c2cccnc2)cc1,inactive
10,Cn1nc(C(F)(F)F)c(-c2ccc(F)cc2)c1NC(=O)CSCC(=O)O,inactive
11,Cc1ccc(S(=O)(=O)CC(=O)NC(C)c2ccccc2)cc1 (stereo unspecified),inactive
12,CC(CCc1ccccc1)NC(=O)COC(=O)c1ccc(F)cc1 (stereo unspecified),inactive
13,COc1ccc(Cl)cc1NC(=O)CN(C)C(=O)CNC(=O)C12CC3CC(CC(C3)C1)C2,inactive
14,CCOc1ccccc1/C=N/NC(=O)CNC(=O)COc1ccccc1,inactive
15,CC(=O)NCCc1nc2cc(NC(=O)c3ccccc3)ccc2n1C,inactive
16,CCN(CC)CC1(O)CCN(C(=O)c2ccc(Cl)c(Cl)c2)CC1,inactive
17,Cc1ccc(/C=C2\CCn3c2nc2cc(C(=O)O)ccc2c3=O)c(C)c1,inactive
18,C/C(=C/c1ccccc1)C(=O)N1CCN(c2ccccc2)CC1,inactive
19,COc1ccc(S(=O)(=O)N(C)CC(=O)N2CCCC2)cc1Cl,inactive
20,Cc1ccc2cccc(S(=O)(=O)N3CCN(c4ccccc4F)CC3)c2n1,inactive
21,CC(C)(C)c1ccc(/C=C/C(=O)NCCCn2ccnc2)cc1,16.4 µM (active)
22,CCCc1c2oc(C(=O)O)cc(=O)c2cc2c(=O)cc(C(=O)O)n(CC)c12,inactive

row,Compound,Potency
1,CC1CCN(Cc2nc(-c3ccc(Cl)cc3)no2)CC1,inactive
2,COc1ccc(CNC(=O)C2CCN(C(=O)c3ccccc3)CC2)cc1,inactive
3,CCCOc1cccc(C(=O)NCCCNC(=O)c2cccnc2)c1,inactive
4,CN(c1nc2ccccc2n2c(-c3ccco3)nnc12)S(=O)(=O)c1ccccc1,inactive
5,Cc1noc(C)c1S(=O)(=O)Nc1ccc(C(=O)O)cc1,inactive
6,NC(=O)C1CCN(C(=O)c2cn(-c3ccccc3)nc2-c2cccnc2)CC1,inactive
7,COCCCNC(=O)C1CCC(CNS(=O)(=O)c2ccc(OC)cc2)CC1 (stereo unspecified),inactive
8,CCc1nnc(SCc2cccc(F)c2)nc1CC,inactive
9,O=c1cnnc(Nc2ccccc2F)[nH]1,inactive
10,CCCn1c(=O)c2[nH]c(C3CCCC3)nc2n(CCC)c1=O,inactive
11,COc1ccccc1C(=O)NCc1nnc(SC(C)C(=O)Nc2nccs2)n1C (stereo unspecified),inactive
12,COc1cc(-c2c(-c3ccc4c(c3)OCO4)noc2C)ccc1F,17.8 µM (active) and 16.4 µM (active)
13,CCOC(=O)c1sc(NC(=O)CSc2n[nH]c(CC)n2)nc1C,inactive
14,CCOC(=O)c1nc(Nc2ccc(C(=O)OC)cc2)c2ccccc2n1,8.2 µM (active) and 20.6 µM (active)
15,O=C1CC[C@@H](C(=O)N2CSC[C@@H]2C(=O)Nc2ccc(C(F)(F)F)cc2)N1,inactive
16,CCN(C(=O)CSc1nnnn1-c1ccc(OC)cc1)C1CCS(=O)(=O)C1 (stereo unspecified),inactive
17,Cc1cn([C@H]2C[C@H](O)[C@@H](/C=C/C(=O)NCCCc3ccccc3)O2)c(=O)[nH]c1=O,inactive
18,CCn1c(SCC(=O)NCC2CCCO2)nc2cc(S(=O)(=O)N3CCCCC3)ccc21 (stereo unspecified),inactive
